Where “and” joins values, the source holds several entries; their conditions need not be identical. Equal values may be shown once. Out of some 220,000 compounds screened, about 830 (0.38%) were called active. This is one part of a sample in which actives are shown more often than they occur. Unmarked numbers belong to inactive results.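 How the source made its calls: active means activation, scaled between plate controls, above about 75% (limit read from the data); inactive means activation under that limit.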

The test can be described thus: inhibitors of zVAD-triggered necroptosis, primary screen, L929 cells (AID 1377).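 Further: 0% = zVAD with DMSO and 100% = DMSO alone without zVAD.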 To be noted: ATP luminescence, 24 h, at 10 µM, stronger effect = higher value; with zVAD 60 µM unless noted.
With `CCNc1nc(NCC)nc(N/N=C/c2ccc(O)c(OC)c2)n1`, the viability rescue is 0.27%.

As to `Cc1cccc(NC(=O)CSc2nc3c(c(=O)[nH]2)CCCC3)c1C`, the viability rescue was 0.25%.

With `Cc1cc(C)nc(-n2nc(C)cc2NC(=O)c2ccc(Br)o2)n1`, the viability rescue is 82.2% [with zVAD 20 µM] (active).

Turning to `Cc1cccc(C)c1NC(=O)CSc1ccc([N+](=O)[O-])cn1`, the viability rescue was 1.1%.

Take `O=C(O)CCn1c(O)c(C=C2N=c3ccccc3=N2)sc1=S`: the viability rescue was -0.21%.

As to `c1ccc(Nc2nc(N3CCOCC3)c3ccccc3n2)cc1`, the viability rescue is -0.17%.

For the compound `Cc1cccc(NC(=O)/C=C/c2ccc3c(c2)OCO3)n1`, the viability rescue is 0.85% [with zVAD 20 µM].

For the compound `CC(C)C(=O)Nc1ccc2c3c(cccc13)CC2`, the viability rescue is 1.59% [with zVAD 20 µM].

Take `Cc1cc(NC(=O)Nc2ccccc2)n(-c2ccccc2)n1`: the viability rescue is 0.11% [with zVAD 20 µM].

For the compound `CCOC(=O)N1CCN(C(=O)CSc2ccc(Cl)cc2)CC1`, the viability rescue is -0.42% [with zVAD 20 µM].

On to `O=C(Nc1ccccc1)Nc1ccc(C(F)(F)F)cn1`, for which the viability rescue was 16.8%.

On to `COc1ccc(-c2csc(Nc3ccc(O)cc3)n2)cc1`, for which the viability rescue is 93% (active).

Turning to `O=C(CC1SCCNC1=O)Nc1ccc(Cl)cc1` (stereo not given), the viability rescue was 2.38%.

Take `CCCn1c(SCC(=O)Nc2cccc(C(=O)OCC)c2)nnc1-c1ccoc1C`: the viability rescue is -0.07% [with zVAD 20 µM].

With `CN(C)S(=O)(=O)Oc1ccccc1C(=O)Nc1ccccc1Cl`, the viability rescue is -0.16%.

On to `COC(=O)C1=C(C)N(C(C)c2ccccc2)C(=O)/C1=C\c1ccco1` (stereo not given), for which the viability rescue was 10.9%.

On to `CCCCN1C(=O)CC(N2CCOCC2)C1=O` (stereo not given), for which the viability rescue is -0.32%.

Regarding `COCCCNC(=O)c1ccc2c(c1)ncn2-c1ccccc1OC`, the viability rescue is 13.6%.

In the case of `O=C(CCN1CCN(c2ccccc2)CC1)NNC(=S)Nc1ccccc1`, the viability rescue was 1.61%.

On to `CCOC(=O)N1CCN(C(=O)COc2ccc(Cl)cc2C)CC1`, for which the viability rescue is 0.53%.

In the case of `Cc1cccc(NC(=O)Nc2ccc3c(c2)OCO3)n1`, the viability rescue was 75.5% (active).

Take `Clc1cc(-c2ccc(/C=N/n3cnnc3)o2)ccc1Br`: the viability rescue was -0.31%.

Turning to `C=CCn1c(P(C)(=O)O)nc2ccccc21`, the viability rescue is 0.44% and 0.28%.

Take `COc1ccc(-n2cnc3cc(NCc4ccco4)ccc32)cc1`: the viability rescue is 79.9% (active).

`COc1ccc(N2C(=O)C3C(C2=O)C(C(=O)c2ccccc2)N2CCCC32)cc1` (stereo not given): the viability rescue was -0.53%.

For the compound `COc1cccc(/C=N/NC(=O)CNC(=O)c2ccc(S(=O)(=O)N3CCOCC3)cc2)c1OC`, the viability rescue is 0.08%.

As to `CC(=O)Nc1cccc(-c2csc(Nc3cccc(C)n3)n2)c1`, the viability rescue is 0.49% [with zVAD 20 µM].

As to `C[C@@H]1C[C@@H]2O[C@H]2/C=C\C=C\C(=O)Cc2c(Cl)c(O)cc(O)c2C(=O)O1`, the viability rescue was 83% (active).

Turning to `Cc1ccc(-c2csc(N(Cc3ccco3)C(=O)c3cccs3)n2)cc1`, the viability rescue was -0.54%.

With `CC(NC(=S)NC1CCCCC1)C(c1ccccc1)N1CCOCC1` (stereo not given), the viability rescue was -0.76%.

With `COc1ccc(Br)c2c1C(=O)CC2`, the viability rescue was 1.09%.

With `COc1cc(Cl)c(C)cc1NC(=O)COC(=O)c1cc(SC)ccc1Cl`, the viability rescue is -0.03% [with zVAD 20 µM].

As to `OCCCNc1nccc(-c2cc(Nc3cccc(Cl)c3)ncn2)n1`, the viability rescue is 103% (active).

For the compound `O=C(/C=C/c1ccccc1[N+](=O)[O-])OC1CCCCC1=O` (stereo not given), the viability rescue was -0.52%.

For `CCCN=C1NC(=O)C(CC(=O)NCCc2ccc(OC)c(OC)c2)S1` (stereo not given), the viability rescue is 0.51% [with zVAD 20 µM].

`Cc1cc(C)nc(-n2nc(C)cc2NC(=O)c2ccc(F)cc2F)n1`: the viability rescue is 0.15%.

Turning to `COc1ccc(-c2csc(Nc3ccccn3)n2)cc1`, the viability rescue is 1.69%.

On to `O=C1NC(c2ccccc2)=NC1(Nc1ccccn1)C(F)(F)F` (stereo not given), for which the viability rescue is 1.82%.

As to `Cn1c(=O)c2c(nc(NCc3ccccc3)n2CC(N)=O)n(C)c1=O`, the viability rescue was -0.38%.

`Cn1ccc(NC(=O)Nc2ccc(Cl)cc2)n1`: the viability rescue is 75.5% (active).

For the compound `COc1ccc(/C(N)=N/OC(=O)Cc2ccccc2)cc1`, the viability rescue was 0.52%.

For the compound `COc1ccc(Nc2nc(Cl)nc(NCc3ccco3)n2)cc1`, the viability rescue is 0.2% [with zVAD 20 µM].

As for `O=C(Nc1cccc(F)c1)N1C2CCC1CC(O)(c1cccnc1)C2` (stereo not given), the viability rescue was 0.67%.

For `O=C(COc1ccc(Cl)cc1)NCCC1=CCCCC1`, the viability rescue was 0.15% [with zVAD 20 µM].

In the case of `COc1cc2c(cc1O)[C@H](Cc1ccc(Oc3cc(C[C@@H]4NCCc5cc(OC)c(O)cc54)ccc3O)cc1)NCC2`, the viability rescue is 5.53%.

As for `CC(C)NC(=O)NC(=O)COC(=O)c1ccc(NC(=O)CC#N)cc1`, the viability rescue is 78.9% (active).

With `OCC(CO)(CO)NCc1ccc(-c2ccccc2)cc1`, the viability rescue is 3.78%.

As for `O=C(c1ccc(F)cc1)C1CCN(Cc2cn[nH]c2-c2ccccc2)CC1`, the viability rescue was 0.29%.

As to `CCN(c1ccccc1)S(=O)(=O)c1ccc(C(=O)Nc2nccs2)cc1`, the viability rescue was 0.94%.

Turning to `CCOc1ccc(NC(=O)c2ccc(CSc3nnnn3C)cc2)cc1`, the viability rescue is 1.6%.

Turning to `COc1ccc(CNC(=O)CN2CCC(n3nnc4cc(F)ccc43)CC2)cc1`, the viability rescue is -0.59%.

As to `Cc1cccc(-n2nc3c(c2NC(=O)c2ccc(Br)o2)CSC3)c1C`, the viability rescue was 0.18% [with zVAD 20 µM].

For `O=C(c1ccco1)N1CCN(C(=O)c2ccc(COc3ccc(F)cc3)o2)CC1`, the viability rescue is 77.8% [with zVAD 20 µM] (active).

With `COCCN(C(=O)c1ccccc1F)c1c(N)n(Cc2ccccc2)c(=O)[nH]c1=O`, the viability rescue was 1.78%.

`O=C(COc1cccc(-n2cnnn2)c1)NCCC1=CCCCC1`: the viability rescue was 78.2% [with zVAD 20 µM] (active).

As for `CC(C)n1cnc2c(Nc3cccc(Cl)c3)nc(N(CCO)CCCO)nc21`, the viability rescue is 20.9%.

For `Brc1cc(/C=N/n2cnnc2)oc1Br`, the viability rescue is 0.56%.

Consider `NC(=O)c1ccc(NC(=O)COC(=O)c2ccc([N+](=O)[O-])cc2)cc1`, for which the viability rescue was 1.41%.

In the case of `Cc1ccc(N2C(=O)C(CC(=O)Nc3cccc(F)c3)N(CCc3ccncc3)C2=O)cc1` (stereo not given), the viability rescue is 6.31%.

For the compound `Cc1oc(C(N)=O)cc1COc1ccc(C(N)=O)cc1`, the viability rescue was 1.12%.

Consider `Cc1cc(C)nc(NNC2=CC(=O)CC(C)(C)C2)n1`, for which the viability rescue was 0.66%.

Regarding `NNC(=O)c1ccc(Cl)cc1Cl`, the viability rescue was 0.33%.

On to `CC[C@H]1CN2CCc3cc(OC)c(OC)cc3[C@@H]2C[C@@H]1C[C@H]1NCCc2cc(OC)c(OC)cc21`, for which the viability rescue is 79.5% (active).

With `NS(=O)(=O)c1cccnc1Nc1cccc(Cl)c1`, the viability rescue is -0.92%.

Consider `Cc1cc(C(=O)NNS(=O)(=O)c2ccccc2C(F)(F)F)nn1C(C)(C)C`, for which the viability rescue is 0.49%.

As to `O=C(O)c1ccccc1-c1ccccc1C(=O)Nc1nccs1`, the viability rescue was 1.12%.

In the case of `Clc1ccc2nc(-c3ccccc3)nc(C(Cl)Cl)c2c1`, the viability rescue is 37.5%.

With `CCOC(=O)N1CCN(C(=O)CNC(=O)Cc2ccc(Cl)cc2)CC1`, the viability rescue is 80.3% (active).

For the compound `Cc1csc(NC(=O)NC2(C(F)(F)F)Oc3ccccc3O2)n1`, the viability rescue was 78.5% [with zVAD 20 µM] (active).

As for `Cc1ccc(NC(=S)NC(=O)/C=C/c2ccc(Cl)cc2)cc1`, the viability rescue is 0.00667%.

With `O=C(CSc1ccc([N+](=O)[O-])cn1)Nc1ccc(N2CCOCC2)cc1`, the viability rescue was 16.6%.

On to `CCOc1ccc(Nc2nc(Cl)nc(N3CCN(c4ccc(OC)cc4)CC3)n2)cc1`, for which the viability rescue is 0.74%.

`C/C(=C/C(=O)N1CCN(C)CC1)C(=O)O`: the viability rescue was 0.98%.

As to `Cc1nn(C)c(Oc2ccccc2)c1CCNS(=O)(=O)c1ccc(F)cc1`, the viability rescue is 0.02% [with zVAD 20 µM].

For the compound `O=C(/C=C/c1ccccc1)c1ccccc1O`, the viability rescue is 1.78%.

As to `COc1cc(/C=N\Nc2nc(-c3cccs3)c(NC(C)=O)s2)ccc1O`, the viability rescue was 2.98%.

On to `c1ccc2c(c1)CSc1sccc1C2=C1CCNCC1`, for which the viability rescue was 1.55%.

Take `CCN(CC)CCNS(=O)(=O)c1ccc(/C=C/C(=O)O)cc1`: the viability rescue is 1.05%.

Take `CC1CCCC(C)N1/N=C/c1ccccc1OC(F)F` (stereo not given): the viability rescue was 2.14%.

Turning to `COc1cc2nc(Cl)nc(NCCO)c2cc1OC`, the viability rescue was 0.24%.

`O=C(/C=C/c1cccs1)NCc1cccnc1`: the viability rescue is 0.04%.

For the compound `Cc1csc(NC(=O)Nc2ccccc2[N+](=O)[O-])n1`, the viability rescue was 0.75%.

Regarding `O=C(N/N=C/c1cccc([N+](=O)[O-])c1)c1ccncc1`, the viability rescue was -0.83%.

With `COC(=O)Cn1cc(/C=C/[N+](=O)[O-])c2ccccc21`, the viability rescue is -0.01%.

Regarding `Cc1cc(C(=O)N2CCC(C(=O)O)CC2)c(C(F)(F)F)o1`, the viability rescue was -0.1%.

For the compound `O=C(COC(=O)/C=C/c1nc2ccccc2s1)Nc1ccccc1Oc1ccccc1`, the viability rescue is 0.66%.

For the compound `CC(=O)Nc1cccc(-c2cnc3ccccc3n2)c1`, the viability rescue was 82.7% (active).

Turning to `COc1ccc(N=Cc2c(O)[nH]c3ccccc23)cc1OC`, the viability rescue was 76.4% [with zVAD 20 µM] (active).

With `CC(C)(C)NC(=O)C(=O)NCc1ccncc1`, the viability rescue is 0.53%.

Turning to `CCc1cc2c(=O)c(-c3nc4ccccc4n3C)c(CCCC(=O)O)oc2cc1OC(=O)C(C)(C)C`, the viability rescue is 3.54%.

The record behind these values is PubChem BioAssay AID1377 (University of Pittsburgh Molecular Library Screening Center, 2008).
